We go through 107 compounds from ChEMBL document CHEMBL4513216, “Probing the Open Global Health Chemical Diversity Library for Multistage-Active Starting Points for Next-Generation Antimalarials” (ACS Infect Dis, 2020).

The whole screen tested about 69,000 compounds, of which about 8,600 (12%) showed an effect of 50% or more. The full list was thinned out, with strong results kept by preference.

This experiment has as its system Plasmodium berghei. The experiment can be described thus: Screen against P. berghei liver stage (PbLuc), transformed with Luciferase, at 10uM. The settings on record: tested at 10 uM. The format is functional, HepG2.
On to `CCc1noc(C(C)N2CCN(c3ccc(C#N)cn3)CC2)n1` (configuration not stated), for which the INHIBITION was determined as -25.3%. For `CCSCCC(=O)Nc1ncn(Cc2ccccc2)n1` the value was 42%; for `Cn1c(-c2ccc(F)cc2)cn2cc(C(=O)N3CC[C@@H](O)C3)nc2c1=O`, 40.7%. To `Cc1nc(C)n(CC2CN(CCCOc3ccccc3C)CCO2)n1` (configuration not stated) belongs 24.4%; to `COCc1noc(CC2CN(c3ncnc4sc(C)c(C)c34)CCO2)n1` (configuration not stated), -12.5%.

`O=c1ccc(S(=O)(=O)N2CCCC2)cn1CC1CCCCO1` (configuration not stated): the INHIBITION was -15%.

On to `CCn1c(CN2CCCC(O)(c3ccc(F)cc3)CC2)cnc1SC` (configuration not stated), for which the INHIBITION is listed as 51.1%.

`O=C(CCCn1cncn1)NC1(c2cccc(Br)c2)CC1`: the INHIBITION was determined as 27.5%.

On to `COc1cccc(CC(=O)N2CC[C@@H]3CN(C)S(=O)(=O)[C@@H]3CC2)c1`, for which the INHIBITION is listed as -1.28%. As for `Cc1nccc(C2CN(S(=O)(=O)N(C)C)C2)n1`, the INHIBITION is -3.02%.

Consider `CCOc1cc(C)nc(N2CCN(C(=O)c3cc[nH]n3)CC2)n1`, for which the INHIBITION is 40%.

Regarding `O=C1CC(NCc2cnc(C3CCCCC3)nc2)CN1c1ccccc1` (configuration not stated), the INHIBITION was 56.5%.

Turning to `Cc1cccc(C2(C(=O)NC(C)Cn3ccnc3)CC2)c1` (configuration not stated), the INHIBITION is 35.9%.

For `CN(C(=O)Cc1cccs1)C1CCN(c2ccccn2)CC1`, the INHIBITION is 54.4%. To `CN1C(=O)CCC12CCCN(C(=O)c1ccncc1F)C2` (configuration not stated) belongs -12.2%.

For the compound `CN(C(=O)Cc1ccc(NC(=O)NC2CC2)cc1)c1ccccc1`, the INHIBITION is on record as 8.845%.

As for `CC(=O)N1CCCCCC1C1CCN(Cc2nc(C(C)C)no2)CC1` (configuration not stated), the INHIBITION is 8.11%.

For the compound `Cn1cc(S(=O)(=O)N(CC(F)(F)F)C2CC2)cc1C(N)=O`, the INHIBITION was found to be -29.2%.

Consider `CN(Cc1noc(C2CC2)n1)C1CCN(Cc2nnc(C3CC3)o2)C1` (configuration not stated), for which the INHIBITION came to 51.6%. As to `CC(C)OCc1nn(CC2CC2)c2c1CN(Cc1ccco1)CC2`, the INHIBITION is recorded as -107%. To `COCC(=O)NC1CC2(CCN(CCF)CC2)Oc2ccccc21` (configuration not stated) belongs -5.94%; to `CCOc1ccc(CN(CCC#N)CCN2CCOCC2)cc1OC`, 55.4%; to `NC(=O)NC(=O)CCN1CCCC1c1cccc2c1OCCO2` (configuration not stated), 27.7%. To `CCN(C(=O)CCc1ccc2c(c1)OCO2)C1CC(=O)NC1=O` (configuration not stated) belongs 7.97%; to `CN(C)C(=O)c1cccc(Nc2cnn(C)c2)c1`, 33.5%; to `Cc1nc(C)n(CC2CCCN2Cc2nc3ccccc3o2)n1` (configuration not stated), 33.8%. As to `O=C(Cc1cccs1)NCC1(O)CCSCC1`, the INHIBITION was -24.5%. For `CC(C)c1nc(CNC2CCCN(c3cccnn3)C2)no1` (configuration not stated) the value was 78.2%; for `CC[C@@H](Cn1ncc2ccccc2c1=O)NC(=O)c1ccco1`, 34.1%; for `Cc1c(NCCO)cccc1OC1CCCC1`, -64.6%. As for `CC(C)[C@H](Nc1cc(-c2ccncc2)nc2ccnn12)C(N)=O`, the INHIBITION was 25.5%. For `CC(C)N1CC[C@H]2[C@H](C[C@@H](Cn3cccn3)N2c2nccs2)C1` the value was 54.4%. In the case of `O=C1N(CCC2CCCCC2)CCCC1(O)CNCCc1ccccc1` (configuration not stated), the INHIBITION was 56.9%. To `Cc1nc(CN2C(=O)C[C@H]3[C@H]2CCN3CC2CCOC2)cs1` (some centres not stated) belongs 56.6%. For `COc1ccc(CNC(=O)NCCCNS(C)(=O)=O)cc1OC` the value was 33.8%; for `Cn1nc2c(cc1=O)CN(Cc1nc(-c3ccoc3)no1)CC2`, -7.16%. To `O=C(Nc1nnc(C(F)F)s1)N[C@H](CCO)c1ccccc1` belongs 20.9%.

Take `Cn1cc(CN2CCC3(CCCCN3S(C)(=O)=O)CC2)cn1`: the INHIBITION is 27.6%. Turning to `CCOc1ccc(C(=O)N2Cc3cnc(CC)nc3C2)o1`, the INHIBITION amounted to -6.83%. Regarding `Cc1cc(C(=O)N2C[C@@H](C(=O)O)[C@H](C(C)C)C2)cs1`, the INHIBITION is on record as 46.1%.

In the case of `Cc1ccc(-n2nc(C)cc2N)nn1`, the INHIBITION was -24.2%. Turning to `CS(=O)(=O)NC1CCCN(C(=O)NCc2cccc(F)c2)C1` (configuration not stated), the INHIBITION was found to be 29.4%. To `O=C1CC[C@H]2[C@H](CCN2c2ncc(F)cn2)N1c1cccnc1` belongs 0.542%. To `Cc1cccc(C)c1-c1cc(NCCO)nc2[nH]ccc12` belongs 45%; to `CC(C)(Oc1ccc(F)cc1)C(=O)NCc1ccco1`, -0.797%. For `O=C1[C@@H]2CCN(Cc3ccoc3)C[C@@H]2OCCN1Cc1cccnc1` the value was 12.5%; for `CC(=O)NCc1ccc(C(=O)N2CCCC2c2cnn(C)c2)s1` (configuration not stated), -25.9%; for `COc1cc(CNC2CCc3nc(C)nn3C2)cc2c1OCO2` (configuration not stated), -43.6%.

As to `Cc1cccc(C(=O)NC(C(=O)NCc2ccc(O)nc2)C(C)C)c1` (configuration not stated), the INHIBITION is 28.7%. To `CN(CCOc1ccccc1F)C1CCOC1=O` (configuration not stated) belongs 33%. For `Cc1nc(CN2C[C@@H]3CN(C(=O)c4cccn4C)C[C@@H]3C2=O)cs1` the value was 39.8%; for `Cc1ccc(C(=O)N2CCC3(CCN(C(=O)c4cccnc4)C3)CC2)o1`, 34.7%; for `CC(C)N(CC(N)=O)C(=O)c1cc(F)ccc1N1CCN(C)CC1`, 1.74%. To `O=C(C1CC(c2ccccc2)=NO1)N1CCCCc2ccccc21` (configuration not stated) belongs -15%. In the case of `COc1cccc(CN2CCC3(CC2)CCN(c2ncccn2)C3)c1`, the INHIBITION was 11.3%. To `CC(=O)NCCC1CCCCN1S(=O)(=O)c1ccc2ccccc2c1` (configuration not stated) belongs 29%; to `CNC(=O)C1CN(c2ccc(F)cc2)CCN1` (configuration not stated), 41.5%; to `NC(=O)c1cccc(CS(=O)(=O)CC(O)Cn2cccn2)c1` (configuration not stated), 4.41%. For `CNC(=O)c1ccc(-c2ccc(CNC(=O)COC)cc2)nc1C` the value was 10.9%; for `CNS(=O)(=O)CC(=O)N1CC2(CCCC2)c2c(F)cccc21`, -17.2%; for `NC(=O)CNC(=O)c1ccc(CNCc2ccc(F)cc2F)cc1`, 54.5%.

As for `Cc1ccccc1NC1CCN(C(=O)CCc2ccco2)CC1`, the INHIBITION was -26.6%. Regarding `c1ccc2ncc(CC3CNCCOC3)cc2c1` (configuration not stated), the INHIBITION is 3.48%. For `Cc1ccnc(N2C[C@H]3CC[C@@H](C2)N(CC2CCC2)C3=O)n1` the value was -4.35%; for `CN(C)C(=O)C1CN(Cc2ccsc2)CCN(S(C)(=O)=O)C1` (configuration not stated), 20.8%; for `CCN(CC1CCOC1)C(=O)c1ccc(N2CCOCC2)c(F)c1` (configuration not stated), 66.2%.

In the case of `O=C1CSC(c2ccsc2)c2c(n(C3CCCC3)[nH]c2=O)N1` (configuration not stated), the INHIBITION turned out to be 63.3%. For `Cc1cccc(C)c1OCCNC(=O)NC(C)c1nncn1C` (configuration not stated), the INHIBITION came out at 50.4%.

With `CN(Cc1nncn1-c1cccc(C(F)(F)F)c1)S(C)(=O)=O`, the INHIBITION was -19.1%. For `O=C(Cc1ccc2c(c1)CCO2)N1CCCCC1Cn1cccn1` (configuration not stated) the value was -35.5%; for `Cc1cccc2sc(NC(=O)CN3CCCC(O)(CO)C3)nc12` (configuration not stated), 74.5%. As for `COc1ccc2c(c1)OCC(CNC(=O)NC(C)(C)C)C2` (configuration not stated), the INHIBITION is listed as 31%. To `CNC(=O)CS(=O)(=O)Cc1cc(Cl)c2c(c1)OCCCO2` belongs 6.14%; to `COc1ccccc1C(C)Nc1ncc(C(N)=O)cc1Cl` (configuration not stated), -7.25%. Turning to `CSCCC(=O)N1C[C@H](Nc2ccnc(C)n2)[C@@H](C(C)C)C1`, the INHIBITION is given as -15.5%. To `O=c1[nH]c2cc3c(cc2cc1CN1CCCC1c1ccccn1)OCO3` (configuration not stated) belongs 6.94%; to `Cn1ccc(C(=O)N2CCCC(Cc3cccc4cccnc34)C2)n1` (configuration not stated), -0.371%; to `COCCN1C[C@@H](C)[C@@]2(COCCN(C(=O)c3cccs3)C2)C1`, 20.1%. Regarding `Cc1c(CN2CC[C@@H](N3CCC(O)CC3)[C@H](O)C2)[nH]c2ccc(Cl)cc12`, the INHIBITION is given as 36.2%. For `CC(C)c1noc(C2CC(=O)N(CCN(C)C)C2)n1` (configuration not stated) the value was 16.5%. For `COc1ccc(CN2C[C@@H]3COC[C@@H](N4CCN(C)CC4)[C@@H]3C2)cc1` the value was 68.4%. Turning to `Cn1ccnc1CN1CCC2(CC1)CCN(c1cncnc1)C2=O`, the INHIBITION is reported as 8.93%. To `O=C(CS(=O)(=O)c1ccccn1)NC1CCCc2ccccc21` (configuration not stated) belongs -17.8%; to `CCN(Cc1cccc(F)c1)Cc1nc2c(cnn2C)c(=O)[nH]1`, 3.73%. For `Cc1ccc(C)c(S(=O)(=O)NC(=O)c2ccc(C)[nH]c2=O)c1` the value was 52.3%; for `C[C@H]1C[C@H]2CN(C(=O)c3ccncn3)CC[C@@H]2O1`, 35.8%; for `Cn1ccnc(Sc2cccc(C#N)c2)c1=O`, 15%.

Take `COc1ccccc1C(=O)NCC(c1cccn1C)N1CCOCC1` (configuration not stated): the INHIBITION is 44.9%. For the compound `Cc1ccc(-c2c(-c3ccccc3)ncn2CCCN2CCOCC2)o1`, the INHIBITION stood at 20.1%. To `Cn1cc(CN2CCCC3(CCN(C(=O)c4ccoc4)C3)C2)cn1` (configuration not stated) belongs 42.7%; to `COCCNc1cc(-c2cccc(C(=O)O)c2C)c2cc[nH]c2n1`, 58.5%.

In the case of `Cc1ccc(CNCC2CCCn3ccnc32)s1` (configuration not stated), the INHIBITION is given as 43.7%. Turning to `Cn1ccnc1CN1CCN2C[C@H](Oc3cncnc3)C[C@H]2C1`, the INHIBITION is listed as -10.3%. For `CS(=O)(=O)c1cccc(C(=O)NCc2nc3cc(F)ccc3[nH]2)c1` the value was 64.5%; for `O=C1N(Cc2ccncc2)CCC12CCCN(c1ncc(F)cn1)C2` (configuration not stated), 39.5%; for `CN(C)c1ncccc1CNS(=O)(=O)c1cc(F)ccc1F`, -27.8%. For `CN1CCN(CCOc2ccc(NC(=O)c3ccc[nH]3)cc2)CC1`, the INHIBITION is recorded as -23.5%. With `CC(C)(C)n1ncc2c(=O)n(CC(=O)NCc3ccccc3)cnc21`, the INHIBITION turned out to be 84.3%. As for `CCN(CC)CCNCc1cc(O)c2cc(C)ccc2n1`, the INHIBITION is 16.3%.

As for `Cc1cccnc1NC(=O)C1CCCN1Cc1ccccc1` (configuration not stated), the INHIBITION was -10.4%. Turning to `c1cncc(CN2CCCC(Nc3ncnc4c3CCNCC4)C2)c1` (configuration not stated), the INHIBITION is recorded as 20.9%. To `NCc1ccc(OC(F)F)cc1OC(F)F` belongs 74%; to `Cc1ccc(O)c(CNCC(C)c2nc3ccccc3o2)n1` (configuration not stated), 43.1%; to `COCC1CN(Cc2ccncc2)Cc2nnn(CC3CC3)c21` (configuration not stated), 45.1%. To `CCC(CC)C(O)CNC(=O)Cc1c[nH]c2ncccc12` (configuration not stated) belongs 2.38%; to `Cc1ccc(CN(C)C(=O)CN2CCCC(Cn3cncn3)C2)cc1` (configuration not stated), 51.1%. To `Cc1nc(S(=O)(=O)N2CCC3(CCCCC3)C2)cn1C` belongs -9.2%.
